Assay results taken from PubChem BioAssay (NCATS).
Records with an inconclusive call do not appear. Calls of active or inactive are those of the source. Calls come from the whole dose curve; as a rule, active = well fitted curve in the direction sought with a large enough effect; inconclusive = small, poorly fitted or top-dose-only effect, or another doubt; inactive = no such curve, though single readings can be large; an effect the other way counts as inactive or inconclusive.

Key:
CRL-7250 = normal cell line; test: Cytotoxic Profiling of Annotated Libraries Using Quantitative High-Throughput Screening (AID 1296008); details: Five cell lines viability, CellTiter-Glo ATP luminescence, 48-72 h; max response: hits give low values; note: nearly all actives have a fitted effect of over 60% in size; for max response: % is set by controls: 0 for no effect and ±100 for the full control effect
Procedure, shortened: (§1)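 Compounds were pin-transferred onto cells and incubated 48 or 72 hr at 37 degree Celsius, 95% humidity. CellTiter-Glo was added, plates sat 10 min at room temperature, then ATP-coupled luminescence was imaged as the viability read-out.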

HEK293 = test: as above; details: Five cell lines viability, CellTiter-Glo ATP luminescence, 48-72 h; max response: hits give low values
Procedure, shortened: as §1

HaCat [1] = test: as above; details: Five cell lines viability, CellTiter-Glo ATP luminescence, 48-72 h; max response: hits give low values
Procedure, shortened: as §1

KB-3-1 = test: as above; details: Five cell lines viability, CellTiter-Glo ATP luminescence, 48-72 h; max response: hits give low values
Procedure, shortened: as §1

NIH3T3 = test: as above; details: Five cell lines viability, CellTiter-Glo ATP luminescence, 48-72 h; max response: hits give low values
Procedure, shortened: as §1

HACAT [2] = test: qHTS assay to identify novel small-molecules to repurpose for Merkel cell carcinoma treatment (AID 1296009); details: MCC and control cell lines, CellTiter-Glo viability, 72 h; at 44.8 µM (top of the series) unless noted; note: nearly all actives have a fitted effect of over 60% in size
Procedure, shortened: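 Luminescence from CellTiter-Glo, read 10 min after addition at room temperature, reported viability following a 72 hr, 37 degree celsius treatment with NPC or MIPE compounds in titration; values normalized to plate controls.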

C33A = test: Primary qHTS to identify gynecologic anti-cancer compounds using libraries of approved drugs and bioactive compounds (AID 1345084); details: Gynecologic cancer cell panel viability, ATPlite luminescence, 48 h; series mostly up to 57.5 µM; note: % is set by controls: 0 for no effect and ±100 for the full control effect; nearly all actives have a fitted effect of over 55% in size
Procedure, shortened: (§2)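 Cells, 1,000 per well, were allowed to settle for 16 h at 37 C before compound addition. Five concentrations were tested for 48 h, and viability was read by ATPlite luminescence after 15 min at room temperature.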

CAOV3 = test: as above; details: Gynecologic cancer cell panel viability, ATPlite luminescence, 48 h; series mostly up to 57.5 µM
Procedure, shortened: as §2

CASKI = test: as above; details: Gynecologic cancer cell panel viability, ATPlite luminescence, 48 h; series mostly up to 57.5 µM
Procedure, shortened: as §2

Es-2 = test: as above; details: Gynecologic cancer cell panel viability, ATPlite luminescence, 48 h; series mostly up to 57.5 µM
Procedure, shortened: as §2

HeLa = test: as above; details: Gynecologic cancer cell panel viability, ATPlite luminescence, 48 h; series mostly up to 57.5 µM
Procedure, shortened: as §2

Hek293T = test: as above; details: Gynecologic cancer cell panel viability, ATPlite luminescence, 48 h, control line for the selectivity index; series mostly up to 57.5 µM
Procedure, shortened: as §2

JEG-3 = test: as above; details: Gynecologic cancer cell panel viability, ATPlite luminescence, 48 h; series mostly up to 57.5 µM
Procedure, shortened: as §2

OV90 = test: as above; details: Gynecologic cancer cell panel viability, ATPlite luminescence, 48 h; series mostly up to 57.5 µM
Procedure, shortened: as §2

CC1CC(=O)C2=C(O1)OC1(C)CCC3C(C)(C)C4OC4C(=O)C3(C)C1C2 (stereo not drawn)
inactive: outcome (CRL-7250) | max response (HEK293) 1.32% | outcome (HaCat [1]) | outcome (KB-3-1) | max response (NIH3T3) -0.441% | outcome (HACAT [2]) | Potency (C33A) | Potency (CAOV3) | outcome (CASKI) | Potency (Es-2) | Potency (HeLa) | Potency (Hek293T) | Potency (JEG-3) | Potency (OV90)

C=CC(C)(O)CC/C=C(\C)COC1O[C@H](CO)[C@@H](O)[C@H](O)[C@H]1O (stereo partly drawn)
inactive: max response (CRL-7250) -13.2% | max response (HEK293) 0.0631% | outcome (HaCat [1]) | max response (KB-3-1) 1.01% | max response (NIH3T3) 3.77% | outcome (HACAT [2]) | Potency (C33A) | Potency (CAOV3) | outcome (CASKI) | Potency (Es-2) | Potency (HeLa) | Potency (Hek293T) | Potency (JEG-3) | Potency (OV90)

OCC(O)C(c1c[nH]c2ccccc12)c1c[nH]c2ccccc12 (stereo not drawn)
inactive: outcome (CRL-7250) | max response (HEK293) -8.71% | outcome (HaCat [1]) | outcome (KB-3-1) | max response (NIH3T3) 1.42% | outcome (HACAT [2]) | Potency (C33A) | Potency (CAOV3) | outcome (CASKI) | Potency (Es-2) | Potency (HeLa) | Potency (Hek293T) | Potency (JEG-3) | Potency (OV90)

C/C=C(/C)C(=O)O[C@@H]1C[C@@H](OC(=O)/C(C)=C\C)[C@@]2(C)C3C(=O)C=C(C)C2C3C1(C)C
inactive: max response (CRL-7250) -3.44% | max response (HEK293) -8.78% | outcome (HaCat [1]) | outcome (KB-3-1) | max response (NIH3T3) 4.88% | outcome (HACAT [2]) inactive [at 17.4 µM] | Potency (C33A) | Potency (CAOV3) | outcome (CASKI) | Potency (Es-2) | Potency (HeLa) | Potency (Hek293T) | Potency (JEG-3) | Potency (OV90)

CC1C2=CC(=O)OC2(O)CC2C1CCC1C(C)(C)CCC(O)C21C (stereo not drawn)
inactive: max response (CRL-7250) -5.55% | max response (HEK293) -27.5% | outcome (HaCat [1]) | max response (KB-3-1) -9.97% | max response (NIH3T3) 0.733% | outcome (HACAT [2]) | Potency (C33A) | Potency (CAOV3) | outcome (CASKI) | Potency (Es-2) | Potency (HeLa) | Potency (Hek293T) | Potency (JEG-3) | Potency (OV90)

COC(=O)C[C@H]1C(C)(C)[C@H](OC(=O)C(C)C)C2CC3=C4CC(=O)O[C@@H](c5ccoc5)[C@]4(C)CCC3[C@@]1(C)C2=O (stereo partly drawn)
inactive: max response (CRL-7250) 2.69% | max response (HEK293) -10.8% | outcome (HaCat [1]) | max response (KB-3-1) -0.987% | max response (NIH3T3) 1.73% | outcome (HACAT [2]) inactive [at 17.4 µM] | Potency (C33A) | Potency (CAOV3) | outcome (CASKI) | Potency (Es-2) | Potency (HeLa) | Potency (Hek293T) | Potency (JEG-3) | Potency (OV90)

Cc1[nH]c2ccccc2c1CC(=O)N[C@@H](Cc1ccccc1)C(=O)N(C)c1ccccc1
inactive: max response (CRL-7250) -9.69% | max response (HEK293) -12.5% | outcome (HaCat [1]) | outcome (KB-3-1) | max response (NIH3T3) -0.277% | outcome (HACAT [2]) | Potency (C33A) | Potency (CAOV3) | outcome (CASKI) | Potency (Es-2) | Potency (HeLa) | Potency (Hek293T) | Potency (JEG-3) | Potency (OV90)

COC(=O)[C@H](c1ccccc1Cl)N1CCC2SC(=O)C=C2C1 (stereo partly drawn)
inactive: max response (CRL-7250) -4.86% | max response (HEK293) -11.7% | outcome (HaCat [1]) | max response (KB-3-1) 7.5% | max response (NIH3T3) -12.1% | outcome (HACAT [2]) | Potency (C33A) | Potency (CAOV3) | outcome (CASKI) | Potency (Es-2) | Potency (HeLa) | Potency (Hek293T) | Potency (JEG-3) | Potency (OV90)

N#Cc1cc(-c2n[nH]c(-c3ccncc3)n2)ccn1
inactive: max response (CRL-7250) -0.428% | max response (HEK293) -15.1% | outcome (HaCat [1]) | max response (KB-3-1) -1.34% | max response (NIH3T3) 0.552% | outcome (HACAT [2]) | Potency (C33A) | Potency (CAOV3) | outcome (CASKI) | Potency (Es-2) | Potency (HeLa) | Potency (Hek293T) | Potency (JEG-3) | Potency (OV90)

CC(C)(O)[C@@H]1CC[C@]2(CO)[C@@H](O)CC[C@](C)(O)[C@H]2[C@@H]1O[C@@H]1O[C@H](CO)[C@@H](O)[C@H](O)[C@H]1O
inactive: max response (CRL-7250) 1.76% | max response (HEK293) 1.77% | outcome (HaCat [1]) | max response (KB-3-1) 8.79% | max response (NIH3T3) 0.484% | outcome (HACAT [2]) inactive [at 17.4 µM] | Potency (C33A) | Potency (CAOV3) | outcome (CASKI) | Potency (Es-2) | Potency (HeLa) | Potency (Hek293T) | Potency (JEG-3) | Potency (OV90)

CC1CC(=O)[C@]2(O)C(C(=O)OCCc3ccc(O)c(O)c3)=CO[C@@H](O[C@@H]3O[C@H](CO)[C@@H](O)[C@H](O)[C@H]3O)[C@H]12 (stereo partly drawn)
inactive: max response (CRL-7250) 4.18% | max response (HEK293) -8.88% | outcome (HaCat [1]) | max response (KB-3-1) 8.6% | max response (NIH3T3) 0.72% | outcome (HACAT [2]) inactive [at 17.4 µM] | Potency (C33A) | Potency (CAOV3) | outcome (CASKI) | Potency (Es-2) | Potency (HeLa) | Potency (Hek293T) | Potency (JEG-3) | Potency (OV90)

Fc1ccccc1-c1nc2ccn(Cc3ccc(-c4ccc(C(F)(F)F)cc4C(F)(F)F)nn3)cc-2n1
inactive: max response (CRL-7250) 1.68% | max response (HEK293) -5.52% | outcome (HaCat [1]) | max response (KB-3-1) -0.729% | max response (NIH3T3) -4.04% | outcome (HACAT [2]) | Potency (C33A) | Potency (CAOV3) | outcome (CASKI) | Potency (Es-2) | Potency (HeLa) | Potency (Hek293T) | Potency (JEG-3) | Potency (OV90)
